For three molecules, inhibition results are on record in ChEMBL document CHEMBL1961873, “Compounds: GSK PKIS; Assays: Nanosyn kinase panel” (2012).

By inhibition is commonly meant the drop in the measured response relative to a control, in per cent.

For assay [1], the target named is T1, Mitogen-activated protein kinase 12 (Homo sapiens) (UniProt P53778).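 Also: values are averaged p38gamma kinase inhibition readings, compounds tested at 1 µM.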
T1 sequence (whole entry): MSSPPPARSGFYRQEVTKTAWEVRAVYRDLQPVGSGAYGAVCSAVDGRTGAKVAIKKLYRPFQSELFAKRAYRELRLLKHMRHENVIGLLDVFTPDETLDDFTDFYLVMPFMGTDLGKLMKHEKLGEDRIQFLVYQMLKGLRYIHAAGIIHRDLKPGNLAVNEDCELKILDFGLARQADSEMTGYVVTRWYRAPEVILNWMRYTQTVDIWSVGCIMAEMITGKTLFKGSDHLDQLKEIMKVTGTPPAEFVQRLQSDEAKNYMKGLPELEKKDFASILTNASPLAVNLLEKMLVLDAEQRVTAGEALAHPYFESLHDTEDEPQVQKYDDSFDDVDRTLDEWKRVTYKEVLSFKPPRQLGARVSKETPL
The conditions noted are these: at 1 µM.

Assay [2] addresses SRSF protein kinase 1 (Homo sapiens) (UniProt Q96SB4). The note with it: at 0.1 µM.
Assay [3] has the same target. The note with it: at 1 µM.
Assay [4] deals with Phosphatidylinositol 4,5-bisphosphate 3-kinase catalytic subunit alpha isoform (Homo sapiens) (UniProt P42336). The note with it: at 0.1 µM.
Sequence of Phosphatidylinositol 4,5-bisphosphate 3-kinase catalytic subunit alpha isoform (Homo sapiens) (P42336 whole entry, canonical isoform): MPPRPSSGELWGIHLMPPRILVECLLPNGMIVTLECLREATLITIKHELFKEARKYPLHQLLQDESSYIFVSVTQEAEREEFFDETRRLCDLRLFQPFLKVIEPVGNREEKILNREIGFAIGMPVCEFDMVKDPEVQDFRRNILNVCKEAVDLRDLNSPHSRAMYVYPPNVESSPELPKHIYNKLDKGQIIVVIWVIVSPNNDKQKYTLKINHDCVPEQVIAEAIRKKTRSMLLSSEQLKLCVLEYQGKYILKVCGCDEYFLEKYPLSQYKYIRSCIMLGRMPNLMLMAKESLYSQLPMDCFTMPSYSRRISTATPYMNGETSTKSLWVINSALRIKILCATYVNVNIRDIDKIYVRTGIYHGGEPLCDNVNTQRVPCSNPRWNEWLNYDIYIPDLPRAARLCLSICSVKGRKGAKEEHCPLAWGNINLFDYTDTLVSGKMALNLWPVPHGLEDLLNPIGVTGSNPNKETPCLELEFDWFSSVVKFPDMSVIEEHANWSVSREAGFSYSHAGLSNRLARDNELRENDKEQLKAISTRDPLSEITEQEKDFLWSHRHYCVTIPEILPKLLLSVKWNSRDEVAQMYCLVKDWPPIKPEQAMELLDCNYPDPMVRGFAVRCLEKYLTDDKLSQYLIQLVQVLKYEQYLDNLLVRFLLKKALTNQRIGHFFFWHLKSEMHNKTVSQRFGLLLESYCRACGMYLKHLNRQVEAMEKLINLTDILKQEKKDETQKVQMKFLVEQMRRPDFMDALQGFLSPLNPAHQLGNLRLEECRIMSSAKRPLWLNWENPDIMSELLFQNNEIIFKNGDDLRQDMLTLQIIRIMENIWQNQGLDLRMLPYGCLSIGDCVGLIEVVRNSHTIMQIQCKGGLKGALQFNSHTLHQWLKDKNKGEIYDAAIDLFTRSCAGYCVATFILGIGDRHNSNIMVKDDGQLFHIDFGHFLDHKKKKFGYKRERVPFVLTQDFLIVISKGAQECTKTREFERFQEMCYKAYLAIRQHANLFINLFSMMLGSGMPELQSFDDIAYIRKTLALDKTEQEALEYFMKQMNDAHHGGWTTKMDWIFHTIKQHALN
Assay [5] has the same target. The note with it: at 1 µM.
The target of assay [6] is T2, Phosphatidylinositol 4,5-bisphosphate 3-kinase catalytic subunit delta isoform (Homo sapiens) (UniProt O00329).
T2 sequence (whole entry): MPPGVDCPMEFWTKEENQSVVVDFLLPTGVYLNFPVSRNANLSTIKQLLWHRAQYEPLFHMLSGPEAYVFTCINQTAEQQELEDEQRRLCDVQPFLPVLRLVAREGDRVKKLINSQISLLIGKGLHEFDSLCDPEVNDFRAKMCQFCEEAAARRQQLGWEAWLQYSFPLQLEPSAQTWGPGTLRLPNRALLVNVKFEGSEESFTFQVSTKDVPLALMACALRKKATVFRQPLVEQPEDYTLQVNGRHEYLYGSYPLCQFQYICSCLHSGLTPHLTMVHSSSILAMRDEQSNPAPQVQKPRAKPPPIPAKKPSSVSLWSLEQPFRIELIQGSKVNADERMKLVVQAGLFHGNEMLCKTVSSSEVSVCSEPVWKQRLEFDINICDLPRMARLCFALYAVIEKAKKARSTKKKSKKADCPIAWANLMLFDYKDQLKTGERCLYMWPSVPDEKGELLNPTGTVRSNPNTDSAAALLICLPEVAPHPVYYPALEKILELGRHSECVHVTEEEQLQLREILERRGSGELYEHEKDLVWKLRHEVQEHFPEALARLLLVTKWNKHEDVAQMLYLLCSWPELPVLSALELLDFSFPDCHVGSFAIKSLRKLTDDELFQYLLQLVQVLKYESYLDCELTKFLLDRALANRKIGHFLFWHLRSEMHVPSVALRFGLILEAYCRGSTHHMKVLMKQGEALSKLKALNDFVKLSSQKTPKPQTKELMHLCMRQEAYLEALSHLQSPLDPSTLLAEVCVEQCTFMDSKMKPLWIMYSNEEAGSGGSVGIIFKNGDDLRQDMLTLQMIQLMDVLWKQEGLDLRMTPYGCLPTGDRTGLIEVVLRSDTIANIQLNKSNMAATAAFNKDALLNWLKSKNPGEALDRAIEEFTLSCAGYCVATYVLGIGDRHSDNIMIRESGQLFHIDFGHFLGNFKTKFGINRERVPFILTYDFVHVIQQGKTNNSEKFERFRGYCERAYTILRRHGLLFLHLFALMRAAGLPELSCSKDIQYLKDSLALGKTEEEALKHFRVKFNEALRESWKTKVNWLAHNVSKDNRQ
The note with it: at 0.1 µM.

Assay [7] deals with T2, Phosphatidylinositol 4,5-bisphosphate 3-kinase catalytic subunit delta isoform (Homo sapiens). The note with it: at 1 µM.
Assay [8] has as its target Phosphatidylinositol 4-kinase beta (Homo sapiens) (UniProt Q9UBF8). The conditions noted are these: at 0.1 µM.
Assay [9] has the same target. The conditions noted are these: at 1 µM.
Assay [10] has as its target Sphingosine kinase 1 (Homo sapiens) (UniProt Q9NYA1). The conditions noted are these: at 0.1 µM.
For assay [11] the target is unchanged. The conditions noted are these: at 1 µM.
Assay [12] addresses T3, Sphingosine kinase 2 (Homo sapiens) (UniProt Q9NRA0).
T3 sequence (whole entry): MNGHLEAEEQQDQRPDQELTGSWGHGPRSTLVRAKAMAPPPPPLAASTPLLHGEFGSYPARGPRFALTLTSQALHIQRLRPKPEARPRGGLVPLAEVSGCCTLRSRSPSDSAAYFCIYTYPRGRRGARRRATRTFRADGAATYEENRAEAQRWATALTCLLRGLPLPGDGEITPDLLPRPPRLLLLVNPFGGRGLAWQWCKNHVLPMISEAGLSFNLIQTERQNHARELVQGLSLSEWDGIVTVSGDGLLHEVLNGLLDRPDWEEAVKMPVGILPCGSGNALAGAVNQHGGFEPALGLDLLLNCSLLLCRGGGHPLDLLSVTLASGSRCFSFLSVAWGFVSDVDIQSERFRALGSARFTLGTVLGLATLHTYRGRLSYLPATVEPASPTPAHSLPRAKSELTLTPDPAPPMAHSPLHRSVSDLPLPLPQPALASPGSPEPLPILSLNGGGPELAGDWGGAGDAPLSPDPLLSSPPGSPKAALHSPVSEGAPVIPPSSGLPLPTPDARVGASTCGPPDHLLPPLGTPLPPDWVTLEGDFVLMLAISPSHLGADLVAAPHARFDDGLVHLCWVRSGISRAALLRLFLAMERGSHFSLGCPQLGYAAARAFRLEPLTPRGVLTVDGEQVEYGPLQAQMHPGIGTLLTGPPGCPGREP
The note with it: at 0.1 µM.

Assay [13] deals with T3, Sphingosine kinase 2 (Homo sapiens). The conditions noted are these: at 1 µM.
In assay [14] the target is Casein kinase II subunit alpha (Homo sapiens) (UniProt P68400). The conditions noted are these: at 0.1 µM.
Sequence of Casein kinase II subunit alpha (Homo sapiens) (P68400 whole entry, looked up): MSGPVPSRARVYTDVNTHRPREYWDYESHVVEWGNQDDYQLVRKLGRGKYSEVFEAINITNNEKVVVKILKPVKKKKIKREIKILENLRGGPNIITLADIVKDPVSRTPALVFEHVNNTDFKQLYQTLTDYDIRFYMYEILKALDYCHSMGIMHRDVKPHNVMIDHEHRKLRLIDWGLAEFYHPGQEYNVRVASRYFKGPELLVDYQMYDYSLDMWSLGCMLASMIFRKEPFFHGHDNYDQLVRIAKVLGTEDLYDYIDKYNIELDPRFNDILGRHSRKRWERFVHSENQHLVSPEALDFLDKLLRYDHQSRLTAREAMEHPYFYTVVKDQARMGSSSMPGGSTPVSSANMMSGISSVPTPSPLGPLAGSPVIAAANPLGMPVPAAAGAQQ
The target is the same in assay [15]. The note with it: at 1 µM.
Assay [16] deals with T4, Inhibitor of nuclear factor kappa-B kinase subunit alpha (Homo sapiens) (UniProt O15111).
T4 sequence (whole entry): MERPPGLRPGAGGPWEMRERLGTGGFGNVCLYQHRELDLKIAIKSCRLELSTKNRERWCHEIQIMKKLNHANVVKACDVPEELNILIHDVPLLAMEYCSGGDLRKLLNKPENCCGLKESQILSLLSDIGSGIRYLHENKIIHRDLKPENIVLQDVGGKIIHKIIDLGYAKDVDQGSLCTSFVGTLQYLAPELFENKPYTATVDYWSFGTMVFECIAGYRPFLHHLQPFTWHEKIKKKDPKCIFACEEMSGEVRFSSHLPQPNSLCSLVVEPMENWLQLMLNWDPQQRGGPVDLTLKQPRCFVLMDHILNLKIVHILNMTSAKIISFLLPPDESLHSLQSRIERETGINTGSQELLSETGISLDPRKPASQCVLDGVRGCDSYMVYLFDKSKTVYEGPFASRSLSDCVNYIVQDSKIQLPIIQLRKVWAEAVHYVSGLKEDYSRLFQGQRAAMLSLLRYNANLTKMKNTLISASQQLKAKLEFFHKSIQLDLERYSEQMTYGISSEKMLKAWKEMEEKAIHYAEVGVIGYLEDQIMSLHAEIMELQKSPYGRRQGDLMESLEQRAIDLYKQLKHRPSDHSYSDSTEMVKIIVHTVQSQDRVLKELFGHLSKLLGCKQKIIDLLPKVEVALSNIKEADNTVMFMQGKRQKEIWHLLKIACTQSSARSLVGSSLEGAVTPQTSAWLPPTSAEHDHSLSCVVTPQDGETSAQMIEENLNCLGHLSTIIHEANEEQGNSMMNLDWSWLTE
The conditions noted are these: at 0.1 µM.

Assay [17] concerns the target T4, Inhibitor of nuclear factor kappa-B kinase subunit alpha (Homo sapiens). The conditions noted are these: at 1 µM.
Assay [18] deals with T5, Inhibitor of nuclear factor kappa-B kinase subunit beta (Homo sapiens) (UniProt O14920).
T5 sequence (whole entry): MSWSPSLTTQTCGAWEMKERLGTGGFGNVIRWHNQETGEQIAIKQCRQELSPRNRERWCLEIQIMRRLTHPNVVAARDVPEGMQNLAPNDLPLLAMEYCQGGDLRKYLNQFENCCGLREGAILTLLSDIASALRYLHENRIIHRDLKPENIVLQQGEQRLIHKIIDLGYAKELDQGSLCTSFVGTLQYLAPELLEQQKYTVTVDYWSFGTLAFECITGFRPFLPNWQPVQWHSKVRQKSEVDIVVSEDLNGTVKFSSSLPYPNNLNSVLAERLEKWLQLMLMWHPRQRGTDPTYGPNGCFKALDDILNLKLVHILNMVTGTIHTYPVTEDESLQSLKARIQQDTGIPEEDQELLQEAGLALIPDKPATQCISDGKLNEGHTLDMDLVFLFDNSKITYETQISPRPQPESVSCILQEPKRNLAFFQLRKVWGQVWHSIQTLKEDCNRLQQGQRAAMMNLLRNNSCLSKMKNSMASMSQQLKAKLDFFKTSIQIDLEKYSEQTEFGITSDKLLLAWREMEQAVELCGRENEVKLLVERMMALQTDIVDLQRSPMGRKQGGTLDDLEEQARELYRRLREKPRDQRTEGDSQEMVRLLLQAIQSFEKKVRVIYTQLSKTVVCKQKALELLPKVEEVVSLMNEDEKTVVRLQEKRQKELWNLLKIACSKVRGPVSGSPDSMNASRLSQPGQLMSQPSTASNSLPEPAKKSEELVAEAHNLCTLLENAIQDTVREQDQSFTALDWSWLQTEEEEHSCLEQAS
The note with it: at 0.1 µM.

Assay [19] addresses T5, Inhibitor of nuclear factor kappa-B kinase subunit beta (Homo sapiens). The note with it: at 1 µM.
For assay [20], the target named is T6, Inhibitor of nuclear factor kappa-B kinase subunit epsilon (Homo sapiens) (UniProt Q14164).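 Also: mean inhibition of IKKε reported, from the GSK PKIS dataset.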
T6 sequence (whole entry): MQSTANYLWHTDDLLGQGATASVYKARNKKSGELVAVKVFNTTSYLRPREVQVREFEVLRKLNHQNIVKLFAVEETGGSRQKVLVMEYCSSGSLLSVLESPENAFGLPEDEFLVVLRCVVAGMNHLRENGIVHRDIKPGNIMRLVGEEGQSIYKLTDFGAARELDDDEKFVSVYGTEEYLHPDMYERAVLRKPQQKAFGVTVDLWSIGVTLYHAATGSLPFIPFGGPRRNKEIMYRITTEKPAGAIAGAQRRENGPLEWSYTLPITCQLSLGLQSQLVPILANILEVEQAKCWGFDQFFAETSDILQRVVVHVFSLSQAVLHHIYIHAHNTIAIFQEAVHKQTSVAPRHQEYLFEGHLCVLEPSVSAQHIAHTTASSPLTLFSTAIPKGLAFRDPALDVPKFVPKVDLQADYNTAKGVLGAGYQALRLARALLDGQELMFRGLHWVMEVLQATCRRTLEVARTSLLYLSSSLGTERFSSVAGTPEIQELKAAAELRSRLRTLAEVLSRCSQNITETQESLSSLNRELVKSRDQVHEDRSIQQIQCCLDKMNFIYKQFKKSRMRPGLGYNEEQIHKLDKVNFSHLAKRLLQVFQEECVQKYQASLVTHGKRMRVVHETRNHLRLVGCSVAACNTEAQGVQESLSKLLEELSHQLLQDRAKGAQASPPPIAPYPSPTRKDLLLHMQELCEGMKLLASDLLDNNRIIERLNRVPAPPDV
The note with it: at 0.1 µM.

Sequence of SRSF protein kinase 1 (Homo sapiens) (Q96SB4 whole entry): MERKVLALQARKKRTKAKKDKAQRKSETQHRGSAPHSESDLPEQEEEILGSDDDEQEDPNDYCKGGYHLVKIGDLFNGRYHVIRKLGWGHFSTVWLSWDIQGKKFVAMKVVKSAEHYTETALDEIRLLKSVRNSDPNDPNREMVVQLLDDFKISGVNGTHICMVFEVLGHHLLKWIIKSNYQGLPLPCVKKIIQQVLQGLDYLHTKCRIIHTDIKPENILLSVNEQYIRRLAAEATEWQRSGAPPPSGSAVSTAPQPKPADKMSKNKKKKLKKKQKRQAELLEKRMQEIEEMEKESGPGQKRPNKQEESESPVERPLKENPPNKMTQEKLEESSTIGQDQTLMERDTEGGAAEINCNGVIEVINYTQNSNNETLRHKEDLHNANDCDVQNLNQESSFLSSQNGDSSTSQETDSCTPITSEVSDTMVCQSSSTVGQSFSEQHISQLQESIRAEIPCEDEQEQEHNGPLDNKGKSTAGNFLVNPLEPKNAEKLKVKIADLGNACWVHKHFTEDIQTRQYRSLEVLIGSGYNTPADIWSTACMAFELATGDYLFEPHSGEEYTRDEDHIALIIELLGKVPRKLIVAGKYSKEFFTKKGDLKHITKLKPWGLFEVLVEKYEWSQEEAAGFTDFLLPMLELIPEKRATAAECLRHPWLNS
Sequence of Phosphatidylinositol 4-kinase beta (Homo sapiens) (Q9UBF8 2-816 limits assumed): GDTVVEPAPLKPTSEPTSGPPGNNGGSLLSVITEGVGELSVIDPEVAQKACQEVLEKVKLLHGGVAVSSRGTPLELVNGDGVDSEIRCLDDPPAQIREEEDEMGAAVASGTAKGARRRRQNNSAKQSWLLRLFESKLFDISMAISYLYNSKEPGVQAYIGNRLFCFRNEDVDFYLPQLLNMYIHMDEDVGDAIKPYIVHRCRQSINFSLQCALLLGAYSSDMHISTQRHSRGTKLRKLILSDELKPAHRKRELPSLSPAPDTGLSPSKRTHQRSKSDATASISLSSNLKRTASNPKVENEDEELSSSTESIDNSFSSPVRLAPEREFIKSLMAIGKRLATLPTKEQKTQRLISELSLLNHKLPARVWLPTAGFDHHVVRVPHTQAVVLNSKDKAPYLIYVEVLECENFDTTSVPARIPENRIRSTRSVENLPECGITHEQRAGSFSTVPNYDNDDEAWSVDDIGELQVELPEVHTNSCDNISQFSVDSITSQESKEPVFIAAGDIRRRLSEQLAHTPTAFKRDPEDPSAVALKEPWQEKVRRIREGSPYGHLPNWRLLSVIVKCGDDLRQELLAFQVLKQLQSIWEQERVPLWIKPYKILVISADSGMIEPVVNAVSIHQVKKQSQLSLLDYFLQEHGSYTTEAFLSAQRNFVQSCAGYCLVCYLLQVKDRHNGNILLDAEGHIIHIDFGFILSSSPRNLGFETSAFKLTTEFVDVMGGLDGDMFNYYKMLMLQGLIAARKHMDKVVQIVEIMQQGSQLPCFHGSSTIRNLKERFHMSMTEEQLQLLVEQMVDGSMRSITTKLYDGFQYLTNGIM
Sequence of Sphingosine kinase 1 (Homo sapiens) (Q9NYA1 whole entry): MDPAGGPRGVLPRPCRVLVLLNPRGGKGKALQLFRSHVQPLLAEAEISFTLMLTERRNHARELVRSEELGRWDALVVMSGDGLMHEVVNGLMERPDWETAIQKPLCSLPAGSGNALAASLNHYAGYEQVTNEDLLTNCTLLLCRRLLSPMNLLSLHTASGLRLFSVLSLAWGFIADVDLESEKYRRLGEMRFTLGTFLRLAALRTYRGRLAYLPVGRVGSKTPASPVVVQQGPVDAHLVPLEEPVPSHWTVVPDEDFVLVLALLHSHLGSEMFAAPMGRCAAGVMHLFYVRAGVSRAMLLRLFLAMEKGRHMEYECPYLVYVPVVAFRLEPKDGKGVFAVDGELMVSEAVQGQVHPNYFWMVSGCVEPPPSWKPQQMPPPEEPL

On to `COc1cccc(-n2ncc3c(N/N=C/c4ccncc4)ncnc32)c1`, for which the inhibition was 14.1% in assay [1]; -1.14% in assay [2]; 4.65% in [3]; 3.22% in assay [4]; 7.14% in [5]; 2.66% in assay [6]. Besides, the inhibition in assay [7] was 10%; in assay [8] it was -3.14%; in assay [9], 1.7%; in assay [10] it was -0.71%; in assay [11] it was -2.79%; in [12], -0.91%. Besides, the inhibition in [13] is -0.32%; in [14], 18.2%; in [15] it was 59.7%; in assay [16], 1.55%; in assay [17] it was 1.71%; in assay [18], 4.82%. For the same molecule, the values for the inhibition in assay [19] and in assay [20] were 4.07% and 5.23%, respectively.

Take `CCn1c(-c2nonc2N)nc2c(C#CC(C)(C)O)ncc(OC[C@@H]3CCCN3)c21`: the inhibition in [1] is 0.35%; in [2], -1.57%; in assay [3] it was -2.53%; in assay [4], -0.15%; in assay [5] it was 0.24%; in [6], 0.06%. For the same molecule, the inhibition in [7] was 0.22%; in [8] it was 0.05%; in assay [9], 1.54%; in [10] it was -0.8%; in [11], 1.85%; in assay [12], 1.65%. Besides, the inhibition is 0% in [13]; 13.9% in assay [14]; -1.67% in assay [15]; 7.49% in assay [16]; -0.05% in assay [17]; 4.75% in assay [18]. For the same molecule, the results for the inhibition in assay [19] and in assay [20] were 4.4% and 89.6%, respectively.

Consider `Nc1nonc1-c1nc2cnccc2n1C1CCCCC1`, for which the inhibition in assay [1] was 0.39%; in assay [2], 1%; in assay [3] it was -0.52%; in [4], -2.06%; in assay [5], -3.54%; in assay [6] it was -1.65%. Further, the inhibition in [7] is 0.74%; in assay [8], 4.2%; in assay [9], -2.26%; in assay [10] it was 0%; in assay [11], 0.54%; in assay [12] it was 1.2%. Moreover, the inhibition in [13] was 0.21%; in assay [14], -0.44%; in [15], 4.16%; in assay [16], -6.64%; in assay [17], -2.66%; in [18], -2.5%. In addition, the inhibition was -5.78% in [19] and -0.73% in assay [20].
